Source: PubChem BioAssay AID652208 (Broad Institute, 2013)
Measured potencies and affinities stand elsewhere. Active and inactive are the calls of the source.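 Rule for the calls: active = Loss of cell signal with fitted half-effect dose at or below twice the top valid tested dose; inconclusive = Poor fit, or flat fit from -70 to -30 percent; inactive = Half-effect above limit, rising signal, or flat within 30 percent.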

Test: HEK293T cell cytotoxicity, dose response, cytotoxicity control for HIV Vif inhibitor project, cherry-picks (AID 652208);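 note: 0% = median neutral control wells and -100% = median staurosporine control wells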
Details: HEK293T viability, CellTiter-Glo luminescence, 24 h; series mostly up to 26 µM; activity change, negative = cytotoxicity: at the top concentration

Row | Compound | activity change, negative = cytotoxicity
1 | O=C(CCCCCn1c(=S)[nH]c2ccc(N3CCOCC3)cc2c1=O)NCc1ccccc1Cl | -15.5% (inactive)
2 | CCc1cccc2cc3c(N)c(C(=O)Nc4ccc(S(=O)(=O)N5CCCC5)cc4)sc3nc12 | 0.681% (inactive)
3 | CCN(CC)c1ccc2cc(-c3nnc(-c4ccccc4)o3)c(=O)oc2c1 | -15.4% (inactive)
4 | CN(C)c1ccc(C(=O)c2ccc(N(C)C)c3ccccc23)cc1 | -15.2% (inactive)
5 | CC(C)C(c1nnnn1CC1CCCO1)N1CCN(C2CCCC2)CC1 (configuration not stated) | -1.94% (inactive)
6 | COc1ccc(C(=O)Nc2cc(OC)c(NC(=O)Nc3ccccc3)cc2OC)cc1 | -5.66% (inactive)
7 | CCOc1ccc(CC(=O)Nc2sc(Cc3ccccc3)c(C)c2C(N)=O)cc1OCC | -5.74% (inactive)
8 | CCCn1c(=N)c(C(=O)NCc2ccc3c(c2)OCO3)cc2c(=O)n3cccc(C)c3nc21 | -9.2% (inactive)
9 | COc1ccccc1Oc1coc2cc(OCC(N)=O)ccc2c1=O | 8.29% (inactive)
10 | COc1ccc(-c2csc(-c3cccnc3)n2)cc1C | -6.7% (inactive)
11 | COc1cc(NC(=O)c2ccc(C)cc2C)ccc1NC(=O)c1cccs1 | -17.1% (inactive)
12 | COc1cccc(NC(=O)NC2(C(F)(F)F)Oc3ccccc3O2)c1 | -13.2% (inactive)
13 | Cc1ccc(NC(=O)/C=C/C(=O)O)c(NC(=O)c2ccccc2)c1 | 3.16% (inactive)
14 | NS(=O)(=O)c1ccc(NC(=O)CCC(=O)N2CCOCC2)cc1 | 3.75% (inactive)
15 | O=C(CCNC(=O)c1ccco1)Nc1ccc(OC(F)(F)F)cc1 | 3.58% (inactive)
16 | Cc1ccc(-c2nn3c(C)nnc3c3ccccc23)cc1S(=O)(=O)NCc1ccccc1 | -23.3% (inactive)
17 | CCN(CC)C(=O)c1cccc(NC(=O)C2=COCCO2)c1 | -6.02% (inactive)
